From article PMC5700166

Key:
[1] = target: T1, GST-Nv-NF-kB (Ser allele) (Nematostella vectensis, UniProt A7UNT2 2-411); experiment: protein-binding microarray (PBM); PBM: ~300 nM protein, 6 mM HEPES pH 7.8, 80 mM KCl, 0.5 mM EDTA, 0.5 mM EGTA, 6% glycerol, 35 ng/ul poly-dIdC, 1% milk, 1 h, room temperature; Ap Aiptasia and Nv Nematostella (sea anemones) / Co Capsaspora / Aq Amphimedon (sponge) / Dm Drosophila / Hu human; RHD is the Rel homology domain; high values mean tight binding; conditions: dsDNA, one strand shown
T1 sequence: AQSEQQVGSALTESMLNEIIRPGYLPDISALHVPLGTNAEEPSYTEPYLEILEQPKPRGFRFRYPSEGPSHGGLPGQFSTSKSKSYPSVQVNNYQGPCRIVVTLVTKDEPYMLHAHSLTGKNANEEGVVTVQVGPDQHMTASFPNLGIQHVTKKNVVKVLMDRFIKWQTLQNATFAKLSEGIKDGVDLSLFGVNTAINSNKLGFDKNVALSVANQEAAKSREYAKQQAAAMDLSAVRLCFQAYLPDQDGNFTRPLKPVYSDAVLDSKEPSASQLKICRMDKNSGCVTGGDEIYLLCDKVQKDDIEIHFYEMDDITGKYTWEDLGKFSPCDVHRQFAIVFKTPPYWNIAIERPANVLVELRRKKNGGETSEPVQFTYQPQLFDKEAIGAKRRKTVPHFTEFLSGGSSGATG

GST-Hu-p50 = GST-Hu-p50 (Homo sapiens, UniProt P19838 7-356); experiment: as above; conditions: dsDNA, one strand shown
Chain of GST-Hu-p50 (P19838 7-356): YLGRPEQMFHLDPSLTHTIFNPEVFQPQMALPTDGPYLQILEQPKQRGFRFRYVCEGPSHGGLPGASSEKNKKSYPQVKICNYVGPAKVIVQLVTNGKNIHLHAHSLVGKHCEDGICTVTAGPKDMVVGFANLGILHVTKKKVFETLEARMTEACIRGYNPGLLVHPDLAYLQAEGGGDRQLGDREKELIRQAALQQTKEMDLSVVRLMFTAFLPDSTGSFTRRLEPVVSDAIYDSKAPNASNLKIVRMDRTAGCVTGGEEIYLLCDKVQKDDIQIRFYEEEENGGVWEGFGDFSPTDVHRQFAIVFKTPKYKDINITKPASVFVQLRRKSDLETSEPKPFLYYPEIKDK

| Sequence | binding signal [1] | binding signal (GST-Hu-p50) |
| --- | --- | --- |
| CCGATTAACATCAGTTCCCCCCATGATGTTAATCGGGTCTTGATTCGCTTGACGCTGCTG | 5.19 z-score | 4.95 z-score |
| CCGATTAACATCACCCCAGCCCCTGATGTTAATCGGGTCTTGATTCGCTTGACGCTGCTG | 1.91 z-score | 2.68 z-score |
| CCGATTAACATCACGTGTTTCCCTGATGTTAATCGGGTCTTGATTCGCTTGACGCTGCTG | 3.33 z-score | 1.11 z-score |
| CCGATTAACATCAGGGTGTTTTATGATGTTAATCGGGTCTTGATTCGCTTGACGCTGCTG | 2.32 z-score | 4.01 z-score |
| CCGATTAACATCAAGGGGGGATATGATGTTAATCGGGTCTTGATTCGCTTGACGCTGCTG | 4.16 z-score | 4.95 z-score |
| CCGATTAACATCAGAATAACCCCTGATGTTAATCGGGTCTTGATTCGCTTGACGCTGCTG | 3.11 z-score | 4.22 z-score |
| CCGATTAACATCAATTTGGGAAATGATGTTAATCGGGTCTTGATTCGCTTGACGCTGCTG | 2.36 z-score | 1.3 z-score |
| CCGATTAACATCAGGGGGTACCCTGATGTTAATCGGGTCTTGATTCGCTTGACGCTGCTG | 4.11 z-score | 4.44 z-score |
| CCGATTAACATCAGAAAATTACCTGATGTTAATCGGGTCTTGATTCGCTTGACGCTGCTG | 5.7 z-score | 4.34 z-score |
| CCGATTAACATCACGTAAACCCCTGATGTTAATCGGGTCTTGATTCGCTTGACGCTGCTG | 2.13 z-score | 3.75 z-score |
| CCGATTAACATCAAAGTGTCCCCTGATGTTAATCGGGTCTTGATTCGCTTGACGCTGCTG | 4.51 z-score | 3.85 z-score |
| CCGATTAACATCAGGGGATCCACTGATGTTAATCGGGTCTTGATTCGCTTGACGCTGCTG | 5.91 z-score | 4.97 z-score |
